In PubChem BioAssay:
A number with no mark means an inactive call.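 How the source made its calls: active means RAM network inhibition above 8.4% in each of two replicates, 3 SD over the compound average; inconclusive means above 8.4% inhibition in only one replicate; inactive means 8.4% inhibition or less in each replicate.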

assay: RAM signaling pathway blockade in yeast – S. cerevisiae, Pdr1DBD-CYC8 efflux-inhibited sensitized strain, primary screen (AID 1298);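 further: 0% = DMSO untreated cells without growth and 100% = 10 µM 1-NA-PP1 full growth; higher means more yeast growth rescued from 5-FOA killing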; settings: S. cerevisiae cbk1-as DSE1-URA3 strain, 5-FOA growth OD615, 2 d; at 50 µM; hits give high values

SMILES	RAM network inhibition [%]
O=C(Cn1cc2c(n1)CCCC2)N1CCOCC1	6.94
CCOc1ccc(-c2nnc3ccc(SCC(=O)N4CCCCC4)nn23)cc1	1.25
O=C(NC1CCCCCCC1)c1c(O)c2ccccc2[nH]c1=O	-0.37
COC(=O)C(C)Sc1nnc(Cc2cc(=O)[nH]c(=O)[nH]2)n1-c1ccc(OC)cc1 (stereo not given)	2.47
O=C(CCn1c(=O)oc2ccccc21)Nc1ccc2c(c1)OCCO2	3.61
CCCOC(=O)C1=C(C)NC2=C(C(=O)C(C(=O)OC)C(C)C2)C1c1ccc(N(CC)CC)cc1 (stereo not given)	1.46
CC1CCc2nn(CC(=O)NCCCN3CCCC3=O)cc2C1 (stereo not given)	4.13
COc1ccc(C2C(C(=O)Nc3ccccc3OC)=C(C)Nc3ncnn32)cc1 (stereo not given)	-2.3
COc1ccccc1NC(=O)CSc1nc2ncccc2[nH]1	3.83
O=C(NCc1ccccc1Cl)c1cnc2n(c1=O)CCS2	-0.68
CCCS(=O)(=O)c1nc(S(=O)(=O)c2ccc(C)cc2)c(NCCCN2CCOCC2)s1	5.15
CCOC(=O)C(C)Sc1ncnc2nc[nH]c12 (stereo not given)	3.25
O=C(CSc1ncccn1)NCCc1ccccc1	2.5
CN1CCN(C(=O)c2ccc3c(c2)N(Cc2cccc(Cl)c2)C(=O)c2ccccc2S3=O)CC1 (stereo not given)	6.41
Cc1nc2sc(C(c3ccccc3)N3CCN(CCO)CC3)c(O)n2n1 (stereo not given)	4.51
N=c1n(CCO)c2ccccc2n1CCOc1ccc(Cl)cc1Cl	0.72
CCOCCCNC(=O)C(c1ccc(Cl)cc1)N1CCN(c2ccccc2)CC1 (stereo not given)	3.13
CCn1c(CNC(=O)c2ccc(OC)cc2)nnc1SC	4.37
COc1ccc(C2C(C(=O)NCCN(C)C)c3ccccc3C(=O)N2C)cc1OC (stereo not given)	1.92
Cc1csc2nc(CNS(=O)(=O)c3ccc(-c4ccccc4)cc3)cn12	4.87

SMILES	RAM network inhibition [%]
Cc1cc(-c2nnco2)c(C)n1-c1ccc(F)cc1	4.69
Cc1nn(-c2ccccc2)c(C)c1C(=O)OCC(=O)Nc1ccc2c(c1)OCO2	3.09
Cc1nc2ccccc2n1-c1ccccc1	4.25
CCSc1nnc(-c2ccc(Cl)cc2Cl)o1	2.2
COc1ccccc1N1CCN(C(=O)CCCCn2c(=O)[nH]c3ccsc3c2=O)CC1	5.16
C=CCn1c(CSc2nc3ccccc3s2)nnc1SCC(=O)OCC	9.66
COc1ccc(-n2ncc3c(N4CCCCC4)ncnc32)cc1	-1.99
CCC(=O)NCc1nc2ccccc2n1Cc1ccccc1F	2.45
O=C(CCS(=O)CCC(=O)NCc1ccccc1)NCc1ccccc1	4.15
COc1ccc(N2CCN(C(=O)C(Cc3ccccc3)n3cccc3)CC2)cc1 (stereo not given)	6.88
CCCC(=O)c1ccc(N2CCOCC2)c(F)c1	0.58
Cc1ccccc1-n1c(Cn2c(=O)sc3ccccc32)nnc1SCC(=O)N1CCOCC1	1.01
COc1ccc(OC)c2sc(NC(=O)c3ccc(Br)s3)nc12	2.69
CCc1c(C)sc(NC(=O)c2cccs2)c1C(=O)OC(C)C	5.72
COc1ccc(C(=O)Nc2ccccc2C(=O)NCCCn2ccnc2)cc1	2.86
CC(=O)Nc1ccc(C(=O)c2ccccc2)cc1	0.62
O=C(NCCCN1CCC(Cc2ccccc2)CC1)C1CC(=O)N(C2CCCC2)C1 (stereo not given)	2.13
CC(C)(C)c1nc(CN2CCCCC2)cc(CN2CCCCC2)c1O	1.19
O=C1CCC(=O)N1CNc1cccnc1	5.5
O=C(Cc1c(F)cccc1Cl)c1ccc(O)cc1O	-1.74
